Data on 15 compounds can be found in PubChem BioAssay AID2402 (Southern Research Specialized Biocontainment Screening …, 2010).

Molecules are shown by their SMILES. Measured potencies and affinities stand elsewhere. The source made the active and inactive calls.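 The calls were made as follows: active = viability below 70% at one or more tested doses; inactive = viability above 70% at every dose tested.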

The nature of this assay: cytotoxicity of synthesized analogs in Vero cells, SAR follow-up, cytotoxicity control for West Nile virus antiviral project, cell-based, set II (AID 2402). To be noted: Vero E6 viability, CellTiter-Glo, 72 h; series mostly up to 100 µM. Background: ATP-based viability assays read luminescence as a measure of living cells.
Consider `Cc1cccc2nc3n(c(=O)c12)CCC3`, for which the outcome was inactive.

As to `O=c1c2c(F)cccc2nc2n1CCC2`, the outcome was inactive.

Consider `O=c1c2cccc(Cl)c2nc2n1CCC2`, for which the result was inactive.

As for `COc1ccccc1NC(=O)CSc1nc2ccccc2c(=O)n1-c1ccc(F)cc1`, the compound was called inactive.

`Cc1cccc2c(=O)n3c(nc12)CCC3`: the call was inactive.

Take `O=[N+]([O-])c1ccc2c(c1)C(O)N1CCCC1=N2` (stereo not given): the call was inactive.

In the case of `Nc1ccc2nc3n(c(=O)c2c1)CCC3`, the call was inactive.

For `CC1(O)c2cc(Br)ccc2N=C2CCCN21` (stereo not given), the result was inactive.

With `O=C(CSc1nc2ccccc2c(=O)n1-c1ccc(F)cc1)Nc1ccc2c(c1)OCCO2`, the compound was classed as inactive.

As for `CC(=O)Nc1ccc2nc3n(c(=O)c2c1)CCC3`, the compound was classed as inactive.

Take `OC1c2cc(I)ccc2N=C2CCCN21` (stereo not given): the outcome was inactive.

As to `Cc1ccc2nc3n(c(=O)c2c1)CCC3`, the outcome was inactive.

As to `Cc1cc(OC(=O)c2c(F)cccc2F)n(Cc2ccccc2)n1`, the compound was classed as inactive.

Turning to `O=C(CSc1nc2ccccc2c(=O)n1-c1ccccc1)Nc1ccc2c(c1)CCC2`, the compound was classed as inactive.

As for `COc1ccc(NC(=O)CSc2nc3ccccc3c(=O)n2-c2ccc(F)cc2)cc1`, the result was inactive.
